{"source": "PubChem BioAssay", "note": "The source made the active and inactive calls."}
{"assay": "basal CRE-LacZ reporter activity in PC12 – cell-based, unstimulated, primary screen (AID 1145)", "conditions": "no forskolin, luminescence, 4.5 h, higher = more signal, called active from +8 up or from −8 down"}
{"smiles": "C=CCOC(=O)[C@@H]1[C@H]2C(=O)O[C@H](c3ccccc3)[C@H](c3ccccc3)N2[C@H](c2ccc(OCCOC(=O)[C@H]3C[C@H]4C(=O)N5CCC[C@H]5C(=O)N4[C@H]3c3ccc(O)cc3)cc2)[C@@]12C(=O)Nc1ccccc12", "z-score": "-0.402 (inactive)"}
{"smiles": "C[C@@H]1CC[C@H]2C(=O)N3[C@@H](CC[C@@H](C)[C@@H]3c3cccc(N4CCOCC4)c3)C(=O)N2[C@H]1c1cccc(N2CCOCC2)c1", "z-score": "9.59 (active)"}
{"smiles": "COc1ccc(-c2ccccc2[C@@H]2N[C@H](C(=O)O)CC[C@H]2C)cc1", "z-score": "1.01 (inactive)"}
{"smiles": "CN1CCC(CCCO)=CC1C1CC1", "note": "(stereo not given)", "z-score": "-0.131 (inactive)"}
{"smiles": "C=CCC(OC(C)=O)[C@@H]1[C@@H](N(Cc2cc3ccccc3o2)C(=O)c2ccc(C)cc2)c2cc(OCCCO)ccc2N1C(=O)c1ccc2ccccc2n1", "note": "(stereo not given in full)", "z-score": "5.44 (inactive)"}
{"smiles": "C[C@H]1COC(=O)[C@H](Cc2ccccc2)NC(=O)[C@@H](C)COC(=O)[C@H](Cc2ccccc2)NC1=O", "z-score": "2.52 (inactive)"}
{"smiles": "CCN1C(C)=C(C(=O)OC)[C@@H](c2ccccc2)N2C(=O)[C@@]3(C(=O)OC)O[C@@]12[C@@H]1C(=O)N(c2ccccc2)C(=O)[C@@H]13", "z-score": "0.384 (inactive)"}
{"smiles": "CCCC/C=C/[C@H]([C@@H](O)Cc1ccccc1)N(CC#Cc1ccccc1)Cc1ccccc1Br", "z-score": "-0.0534 (inactive)"}
{"smiles": "Cc1ccc(S[C@]2(C(=O)NCCCN(C)C)CC(=O)N(C3CCCCC3)[C@@H]2c2ccc(CO)cc2I)cc1", "z-score": "-0.0243 (inactive)"}
{"smiles": "CO[C@@H]1COC(=O)[C@H](C)NC(=O)CC=C[C@@H](C)[C@H](NS(=O)(=O)c2ccc(C)cc2)COC(=O)CC=C[C@@H]1C", "z-score": "-0.0234 (inactive)"}
